Results reported in the supplement of paper PMC10811239.

Key:
Test in all cases: bioluminescence (viable cell) signal fold change after vs before treatment, normalised to DMSO (ratio); higher = more tumour cell growth / less inhibition
Conditions in all cases: 10 µM; treatment time 6 days
[1] = test system: LEGO organoid PT (PTEN-/-; TP53-/-)
Protocol: (§1)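 Luc2-labelled iPSC-derived glioblastoma-like organoids (LEGOs, genotypes PT = PTEN-/-;TP53-/-, PTCC = plus CDKN2A/B-/-, PTN = plus NF1-/-) were treated with 10 uM drug for 6 days (applied every other day) at 37 C. Bioluminescence imaging was done before treatment and 2 days after the last dose. BLI signals were normalised to the DMSO control on the same day and then to the pre-treatment signal (N=3).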

[2] = test system: LEGO organoid PTCC (PTEN-/-; TP53-/-; CDKN2A-/-; CDKN2B-/-)
Protocol: as §1

[3] = test system: LEGO organoid PTN (PTEN-/-; TP53-/-; NF1-/-)
Protocol: as §1

Row | Compound | bioluminescence [1] | bioluminescence [2] | bioluminescence [3]
1 | CCOC(=O)OC(C)OC(=O)[C@@H]1N2C(=O)[C@@H](NC(=O)[C@H](N)c3ccccc3)[C@H]2SC1(C)C.Cl (some centres not stated) [Bacampicillin hydrochloride] | 0.788 | 1.35 | 3.29
2 | CCN(CC)C(=O)[C@]1(c2ccccc2)C[C@@H]1CN.Cl [Milnacipran hydrochloride] | 1.54 | 1.02 | 2.39
3 | CN(CCOc1ccc(CC2SC(=O)NC2=O)cc1)c1ccccn1 (configuration not stated) [Rosiglitazone] | 0.664 | 1.87 | 1.22
4 | CC(=O)[C@H]1CC[C@H]2[C@@H]3CCC4=CC(=O)CC[C@]4(C)[C@H]3CC[C@]12C [Progesterone] | 0.82 | 0.682 | 1.12
5 | CCC(C)(C)C(=O)O[C@H]1C[C@@H](C)C=C2C=C[C@H](C)[C@H](CC[C@@H]3C[C@@H](O)CC(=O)O3)[C@H]21 [Simvastatin] | 1.45 | 1.71 | 0.364
6 | O=C(O)Cc1ccccc1Nc1c(Cl)cccc1Cl [Diclofenac] | 1.11 | 1.13 | 1.13
7 | CN=C(NC#N)NCCSCc1nc[nH]c1C [Cimetidine] | 1.14 | 2.25 | 1.65
8 | Nc1[nH]c(=O)ncc1F [Fluorocytosine] | 2.51 | 1.01 | 1.26
9 | CO[C@H]1/C=C/O[C@@]2(C)Oc3c(C)c(O)c4c(O)c(c(/C=N/N5CCN(C)CC5)c(O)c4c3C2=O)NC(=O)/C(C)=C\C=C\[C@H](C)[C@H](O)[C@@H](C)[C@@H](O)[C@@H](C)[C@H](OC(C)=O)[C@@H]1C [Rifampicin] | 3.6 | 0.603 | 0.579
